PubChem BioAssay (NCI)
This is part of a sample that, as a whole, favours compounds with a hit. Of some 79,000 tested, about 15% had one in any assay. A number with no mark means an inactive call. No stated cut-off is given here; in the data, active means growth inhibition above about 70%; inactive means the rest.

test: NCI Yeast Anticancer Drug Screen. Data for the mlh1 rad18 strain (AID 175); settings: S. cerevisiae mlh1 rad18 strain growth inhibition; at 50.0 µM; active compounds read high
Procedure, shortened: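 Inhibition values reflect reduced growth of mutant yeast versus vehicle-treated controls following compound exposure; the mutations affect DNA damage repair.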

**Q.** For `CC(CCC(=O)O)(CCC(=O)O)[N+](=O)[O-]`, which growth inhibition is on record?
**A.** Its growth inhibition is -8.8%.

**Q.** Which growth inhibition does the source give for `CC(c1ccc([N+](=O)[O-])cc1)n1cnc2c(N(CCO)CCO)ncnc21` (stereo not given) here?
**A.** Its growth inhibition is -0.5%.

**Q.** With `C=CCC12CCC(=O)[C@@]1(C)CC=C(O)C2=O` (stereo not given in full) as the compound, how does the growth inhibition read?
**A.** The growth inhibition was 0.9%.

**Q.** Which growth inhibition does the source give for `C=C(C)C1CCC2(C=O)CCC3(C)C(CCC4C5(C)CCC(O)C(C)(C)C5CCC43C)C12` (stereo not given) here?
**A.** Its growth inhibition is 20.8%.

**Q.** For `Cc1cccc(Cl)c1NC1=NCCN1C(=O)CC(=O)c1ccccc1`, which growth inhibition is on record?
**A.** Its growth inhibition is 32.7%.

**Q.** Which growth inhibition does the source give for `CC(=O)NCCc1[nH]cnc1N=Nc1ccc(Br)cc1` here?
**A.** Its growth inhibition is 27.3%.

**Q.** With `CN(C)c1nc2ccc(Cl)cc2c(=O)[nH]1` as the compound, how does the growth inhibition read?
**A.** The growth inhibition was 3.9%.

**Q.** Which growth inhibition does the source give for `C/C=C1\CN2CCc3c([nH]c4ccccc34)C2C=C1CCO` (stereo not given) here?
**A.** The growth inhibition was -43.7%.

**Q.** Which growth inhibition does the source give for `COc1ccccc1C(=O)C(CN(C)C)CN(C)C` here?
**A.** Its growth inhibition is 13.7%.

**Q.** Which growth inhibition does the source give for `Cc1ccc(NC(=O)C(=O)C(C(=O)c2ccc3ccccc3c2)C2OC(=O)c3ccccc32)c(C)c1` (stereo not given) here?
**A.** Its growth inhibition is 62.2%.

**Q.** With `COC(=O)c1ccc(CS(=O)(=O)c2ccccc2)cc1` as the compound, how does the growth inhibition read?
**A.** Its growth inhibition is -11.5%.

**Q.** With `NNS(=O)(=O)c1cccc(S(=O)(=O)NN)c1` as the compound, how does the growth inhibition read?
**A.** The growth inhibition was 5.3%.

**Q.** With `COc1ccc(/C=C/C(=O)C(C)(C)CN(C)CCN(C)C)cc1` as the compound, how does the growth inhibition read?
**A.** Its growth inhibition is -8.45%.

**Q.** For `N#CC(C#N)=C(N)/C(C#N)=C/c1ccc(O)c(O)c1`, which growth inhibition is on record?
**A.** The growth inhibition was 6.85%.

**Q.** Which growth inhibition does the source give for `O=C(Cc1ccccc1)NNC(=O)Nc1ccccc1` here?
**A.** Its growth inhibition is 1.05%.

**Q.** Which growth inhibition does the source give for `CN(C)Cc1cc(C(=O)O)ccc1O` here?
**A.** Its growth inhibition is -0.75%.

**Q.** Which growth inhibition does the source give for `Cc1cc(C)c2ccc(NN=O)nc2n1` here?
**A.** The growth inhibition was 25.7%.

**Q.** For `BrC/C(=N\N1CCCCC1)c1ccc(Br)cc1`, which growth inhibition is on record?
**A.** The growth inhibition was 14%.

**Q.** Which growth inhibition does the source give for `CC1CN(CC2COc3ccccc3O2)C(C)CN1` (stereo not given) here?
**A.** Its growth inhibition is 34.2%.

**Q.** With `O=C([O-])C(=O)[N-]CCC[N-]C(=O)C(=O)[N-]CCC[N-]C(=O)C(=O)[O-].[Cu+2].[Cu+2].[Na+]` as the compound, how does the growth inhibition read?
**A.** The growth inhibition was 8.9%.

**Q.** Which growth inhibition does the source give for `CC(C)(C)N=Cc1ccccc1[O-].CC(C)(C)N=Cc1ccccc1[O-].[Co+2]` here?
**A.** The growth inhibition was -5.85%.

**Q.** With `CN(C)c1ccc(/C=C/c2ccccc2)cc1` as the compound, how does the growth inhibition read?
**A.** The growth inhibition was 1.55%.

**Q.** With `COc1cc2c(cc1OC)C(=O)/C(=C/c1ccccc1)CC2` as the compound, how does the growth inhibition read?
**A.** The growth inhibition was 28.6%.

**Q.** Which growth inhibition does the source give for `O=C(O)c1cccc(O)c1C(=O)O` here?
**A.** Its growth inhibition is 33.9%.

**Q.** Which growth inhibition does the source give for `CCOC(=O)/C=C/CC1CCNC1` (stereo not given) here?
**A.** Its growth inhibition is -6%.

**Q.** For `COc1ccc(C2=C/C(=C/c3ccc(N(CCC#N)CCC#N)cc3)C(=O)O2)cc1`, which growth inhibition is on record?
**A.** The growth inhibition was -22.8%.

**Q.** Which growth inhibition does the source give for `O=C(Cl)c1ccc2c(c1)C(=O)NC2=O` here?
**A.** Its growth inhibition is -16.4%.

**Q.** Which growth inhibition does the source give for `COc1cc(C(=O)NC2CCc3cc(OC)c(OC)c(OC)c3-c3ccc(OC)c(=O)cc32)cc(OC)c1OC` (stereo not given) here?
**A.** The growth inhibition was 5.35%.

**Q.** With `CCCCCCC(/C=N\N=C\c1ccco1)=C\c1ccccc1` as the compound, how does the growth inhibition read?
**A.** Its growth inhibition is -7.8%.

**Q.** Which growth inhibition does the source give for `NC(=O)c1ncn(C2OC(CO)C(O)C2O)c1NC=O` (stereo not given) here?
**A.** The growth inhibition was 17.9%.

**Q.** Which growth inhibition does the source give for `COC(=O)C1CCC(C(=O)OC)CC1` (stereo not given) here?
**A.** The growth inhibition was -11.1%.

**Q.** For `CCN(CC)CCN(C)c1ccccc1`, which growth inhibition is on record?
**A.** Its growth inhibition is 0.3%.

**Q.** For `CCc1nc2ccccc2cc1C`, which growth inhibition is on record?
**A.** The growth inhibition was 2.6%.

**Q.** With `CCOC(OC(C)=O)[C@@H]1C=C[C@H](C)N(c2ccc([N+](=O)[O-])cc2)O1` (stereo not given in full) as the compound, how does the growth inhibition read?
**A.** The growth inhibition was 32.8%.

**Q.** With `COc1cc(NCC(C#N)C#N)ccc1N=Nc1ccc([N+](=O)[O-])cc1` as the compound, how does the growth inhibition read?
**A.** Its growth inhibition is 48.9%.

**Q.** Which growth inhibition does the source give for `NC(N)=NS(=O)(=O)c1ccc(Nc2c3ccccc3nc3c(C(=O)N4CCN(CCO)CC4)cccc23)cc1` here?
**A.** The growth inhibition was -11.2%.

**Q.** Which growth inhibition does the source give for `O=C(O)c1c2ccccc2nc2c1sc1ccccc12` here?
**A.** The growth inhibition was -7.85%.

**Q.** Which growth inhibition does the source give for `COc1ccc(C2Cc3cc(OC)c(OC)cc3C(c3ccccc3)N2)cc1OC` (stereo not given) here?
**A.** Its growth inhibition is 30.5%.

**Q.** With `OC(c1nc2ccccc2s1)(C(F)(F)F)C(F)(F)F` as the compound, how does the growth inhibition read?
**A.** Its growth inhibition is 38.4%.

**Q.** Which growth inhibition does the source give for `Cc1ccc(C2OC(N)=C(O)C2=O)cc1` (stereo not given) here?
**A.** The growth inhibition was 9.5%.
